# Measured values as given in PubChem BioAssay.
# Several values for one entry are separate records, joined by “and”; a condition that tells them apart may be missing. Equal values may be shown once. The source holds several records for some structures; these can differ, active in one and inactive in another. Activity calls are given as the source filed them.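 Rule for the calls, unless noted: active = thallium flux through the channel raised or lowered by more than 3 SD from vehicle-only wells, actives on both sides; inactive = the rest.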
# Key:
# [1] = stimulators of nuclear beta-catenin in C2C12, primary screen, imaging, WNT3A-conditioned medium, mouse C2C12, NPC library (AID 1117326; in the data active = nuclear beta-catenin stimulation mostly above about 4.2%, no sharp cut-off; inactive = mostly below about 10%); settings: stronger effect = higher value
# [2] = stimulators of insulin release from INS-1E, primary screen, cell-based, 5 mM glucose, NPC library (AID 1117329;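 active = compound raises insulin release from rat beta cells at 5 mM glucose, no numeric limit stated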); settings: rat INS-1E insulin secretion, at 10 µM, stronger effect = higher value
# [3] = growth inhibition of GSK3B-pretreated HCT116 cells – cell-based, CellTiter-Glo, 0.2 to 20 µM (AID 1117336;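 active = compounds lowering colon cancer cell viability after pretreatment blocking the GSK3B kinase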); settings: HCT116 viability after GSK3B inhibitor, at 20 µM, stronger effect = higher value
# [4] = inhibition of endothelial tube formation, primary screen, imaging, VEGF stimulated, CD31 staining, tube area, NPC library (AID 1117340;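 active = compound that reduces growth-factor-driven endothelial tube area in a mixed cell culture, no cutoff stated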); settings: VEGF-stimulated ADSC/ECFC co-culture, at 10 µM, stronger effect = higher value
# [5] = glucagon-like peptide 1 release enhancers, primary assay, NCI-H716 cell line, NPC library (AID 1117341;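 active = compound raises GLP1 secretion from the human gut endocrine cells, with no numeric limit stated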); settings: NCI-H716 cells, at 10 µM, stronger effect = higher value
# [6] = HCT116 colon cancer cell growth inhibition, primary screen, CellTiter-Glo luminescence, NPC library (AID 1117342;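 active = compounds that lower survival of HCT116 colon cancer cells in the luminescence readout, no numeric limit stated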); settings: at 20 µM (top of the series)
# [7] = CellTiter-Glo luminescent readout of SW480 viability loss, NPC library primary (AID 1117343;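 active = compounds that lower viability of the colon cancer cells in the luminescence readout, with no numeric limit stated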); settings: CellTiter-Glo luminescence; at 20 µM (top of the series)
# [8] = decreased DLD-1 cellular survival, CellTiter-Glo luminescent readout, NPC compound collection, primary HTS (AID 1117346;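 active = compounds that lower survival of DLD-1 colon cancer cells in the luminescence readout, no cutoff given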); settings: DLD-1 viability, CellTiter-Glo luminescence; at 20 µM (top of the series)
# [9] = molecular target: 6-phosphogluconate dehydrogenase, decarboxylating (Homo sapiens) (UniProt P52209); assay: 6PGD enzyme inhibitors, primary screen, biochemical, human, recombinant enzyme, NADPH absorbance (AID 1159550;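 active = at least 20% inhibition of 6-phosphogluconate dehydrogenase activity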); settings: recombinant 6PGD, NADPH absorbance 341 nm; at 10 µM; stronger effect = higher value
# 6-phosphogluconate dehydrogenase, decarboxylating (Homo sapiens), sequence (P52209 whole entry, looked up): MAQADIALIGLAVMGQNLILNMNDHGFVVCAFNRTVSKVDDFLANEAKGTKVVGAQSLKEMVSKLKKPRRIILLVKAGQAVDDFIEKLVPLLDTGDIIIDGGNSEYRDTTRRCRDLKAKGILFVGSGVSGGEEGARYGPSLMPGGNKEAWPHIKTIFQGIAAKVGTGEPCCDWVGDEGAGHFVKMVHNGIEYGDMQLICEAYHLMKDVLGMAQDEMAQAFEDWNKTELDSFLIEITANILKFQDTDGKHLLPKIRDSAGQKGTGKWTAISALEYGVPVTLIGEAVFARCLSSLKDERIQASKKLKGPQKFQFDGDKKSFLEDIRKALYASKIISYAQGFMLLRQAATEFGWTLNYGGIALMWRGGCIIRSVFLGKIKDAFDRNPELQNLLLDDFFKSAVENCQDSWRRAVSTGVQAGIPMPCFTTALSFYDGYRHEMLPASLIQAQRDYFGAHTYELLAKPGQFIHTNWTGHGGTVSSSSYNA
# [10] = modulation of C. elegans fzo-1 (AID 1259413; call rule not given here;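 note: fzo-1 mutant C. elegans worms in liquid wells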); settings: C. elegans fzo-1 modulator screen, mean read-out; stronger effect = higher value
# [11] = differential killing of epithelial or mesenchymal cells, primary screen, imaging, PC-3E GFP, TEM4-18 mCherry, co-culture (AID 1345086;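 active = compounds killing one labelled cell type while sparing the other, by normalised counts and ratio limits, not self-fluorescent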;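 for all read-outs here: cells exposed to compound for 72 h before imaging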;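 for red/green cell ratio (normalised): normalised mesenchymal count divided by normalised epithelial count so high means epithelial killing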); settings: imaging cell counts, at 1 µM; for red/green cell ratio (normalised): actives lie on both sides, counts scaled to control wells, 1 = unselective
# [12] = sensitizers of A549 cells to miR-34 induction, primary screen, imaging, A549 dox-inducible miR-34, nuclei and caspase counts (AID 1347080;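 active = compounds whose cell count with miR-34 switched on is under 0.7 times the count with it off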); settings: A549 miR-34 inducible, Hoechst nuclei count, 48 h
# [13] = survival rescue of mitochondrial mutant cells in low glucose, primary screen, MELAS cybrids, Rieske KO mouse fibroblasts, CellTiter-Glo (AID 1508586;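 active = mean z-score across replicates of 1.96 or higher in either the MELAS or the Rieske mutant cell line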;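 note: z relative to plate mean and SD of compound and empty wells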)
# [14] = molecular target: NAD(+) hydrolase SARM1 (Homo sapiens) (UniProt Q6SZW1); assay: SARM1 TIR NADase inhibitors, cell lysate, NAD-Glo luminescence (AID 1508614;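 active = compound whose remaining NAD level is above about 45 nM, limit read from the data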;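 note: higher remaining NAD means stronger inhibition of SARM1 NADase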); settings: SAM-TIR HEK293T lysate NADase, at 1 µM, stronger effect = higher value
# NAD(+) hydrolase SARM1 (Homo sapiens), sequence (Q6SZW1 whole entry, looked up, the tested form may be a part): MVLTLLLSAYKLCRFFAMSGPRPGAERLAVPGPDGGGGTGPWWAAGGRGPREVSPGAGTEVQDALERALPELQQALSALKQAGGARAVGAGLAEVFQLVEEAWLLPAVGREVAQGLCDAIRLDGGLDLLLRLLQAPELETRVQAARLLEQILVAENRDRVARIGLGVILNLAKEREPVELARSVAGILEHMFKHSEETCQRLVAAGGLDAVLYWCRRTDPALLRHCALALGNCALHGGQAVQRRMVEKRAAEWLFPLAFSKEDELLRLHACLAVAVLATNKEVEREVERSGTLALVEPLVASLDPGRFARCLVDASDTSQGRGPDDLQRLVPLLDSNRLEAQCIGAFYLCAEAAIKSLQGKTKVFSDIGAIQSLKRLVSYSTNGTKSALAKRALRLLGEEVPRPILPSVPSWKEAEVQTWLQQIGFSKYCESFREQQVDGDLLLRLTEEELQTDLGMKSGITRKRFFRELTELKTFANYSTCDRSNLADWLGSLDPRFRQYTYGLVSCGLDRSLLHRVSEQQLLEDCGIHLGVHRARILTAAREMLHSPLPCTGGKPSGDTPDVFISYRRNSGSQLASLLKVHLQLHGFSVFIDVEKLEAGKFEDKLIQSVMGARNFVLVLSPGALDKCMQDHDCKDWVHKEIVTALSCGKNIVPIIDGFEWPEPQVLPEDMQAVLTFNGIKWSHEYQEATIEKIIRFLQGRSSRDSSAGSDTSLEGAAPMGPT
# [15] = molecular target: Mitogen-activated protein kinase 7 (Homo sapiens) (UniProt Q13164); assay: ERK5 transactivation activators in reporter cells, primary screen, cell-based, HTS (AID 1508626;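 active = luciferase signal above three times the same-plate solvent-only control wells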;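 note: luciferase driven by Gal4-ERK5 fusion binding five Gal4 sites before minimal TATA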); settings: HeLa Gal4-ERK5 transactivation, 18 h, at 5 µM, stronger effect = higher value
# Mitogen-activated protein kinase 7 (Homo sapiens), sequence (Q13164 whole entry, looked up, the tested form may be a part): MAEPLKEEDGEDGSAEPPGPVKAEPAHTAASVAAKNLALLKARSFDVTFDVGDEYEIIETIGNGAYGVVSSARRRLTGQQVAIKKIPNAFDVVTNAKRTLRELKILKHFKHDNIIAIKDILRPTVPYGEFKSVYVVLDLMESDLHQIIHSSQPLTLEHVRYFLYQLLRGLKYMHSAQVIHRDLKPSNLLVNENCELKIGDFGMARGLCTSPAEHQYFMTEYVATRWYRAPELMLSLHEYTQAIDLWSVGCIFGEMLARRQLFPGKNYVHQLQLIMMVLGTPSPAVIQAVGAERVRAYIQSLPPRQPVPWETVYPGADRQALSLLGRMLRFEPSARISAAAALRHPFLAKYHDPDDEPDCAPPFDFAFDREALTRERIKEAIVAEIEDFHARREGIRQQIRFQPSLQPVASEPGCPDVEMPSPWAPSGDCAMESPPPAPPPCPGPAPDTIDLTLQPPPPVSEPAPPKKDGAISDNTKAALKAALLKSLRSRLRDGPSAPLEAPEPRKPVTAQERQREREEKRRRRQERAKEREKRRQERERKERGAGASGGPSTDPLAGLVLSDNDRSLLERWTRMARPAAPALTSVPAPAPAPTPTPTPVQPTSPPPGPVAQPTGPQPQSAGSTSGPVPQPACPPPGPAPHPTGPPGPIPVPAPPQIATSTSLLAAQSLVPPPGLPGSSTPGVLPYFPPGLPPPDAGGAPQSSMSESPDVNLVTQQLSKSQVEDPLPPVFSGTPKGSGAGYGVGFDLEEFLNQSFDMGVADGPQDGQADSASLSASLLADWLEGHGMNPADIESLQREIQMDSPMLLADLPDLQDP
# [16] = tested on: F380Y; assay: modulators of BK channel variants, profiling panel, selectivity assay, cell-based, U2OS BacMam, thallium flux, beta subunits (AID 1259406); settings: at 30 µM;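 note: initial slope of Thallos dye fluorescence rise after thallium is added; log ratio against the mean of 0.3% DMSO vehicle wells on the same plate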
# [17] = tested on: F380Y/beta1; assay: as above; settings: at 30 µM
# [18] = tested on: F380Y/beta2Delta; assay: as above; settings: at 30 µM
# [19] = measured here: epithelial PC-3E GFP cell survival
# [20] = measured here: mesenchymal TEM4-18 mCherry cell survival
# [21] = stronger effect = lower value, cell number ratio, induced over uninduced
# [22] = measured here: relative caspase fold change +Dox/-Dox
# [23] = measured here: total cells with miR-34 induction, stronger effect = lower value
# [24] = measured here: total cells without miR-34 induction
# [25] = MELAS cybrid survival, CellTiter-Glo 48 h, stronger effect = higher value
# [26] = Rieske KO mouse fibroblast survival, CellTiter-Glo 72 h
structure (smiles),measurement,setting,value
NCc1ccc(S(N)(=O)=O)cc1,nuclear beta-catenin stimulation,[1]; at 10 µM,0.8% (inactive)
same,nuclear beta-catenin stimulation,"[1]; stimulation, at 2 µM",0.2%
same,insulin secretion stimulation,[2],-0.5% (active)
same,viability decrease,[3],1.95% (inactive)
same,tube area decrease,[4],8.4% (inactive)
same,GLP1 secretion stimulation,[5],1.9% (inactive)
same,inhibition of viability,[6],7% (inactive)
same,viability decrease (inhibition),[7],14.1% (inactive)
same,viability decrease (inhibition),[8],13.8% (inactive)
same,inhibition,[9],-1.59% (inactive)
same,mean signal,[10],250 (inactive)
same,red/green cell ratio (normalised),[11],1 (inactive)
same,normalised cell number,[11]; [19],0.74
same,normalised cell number,[11]; [20],0.74
same,fold change,[12]; [21],0.973 (inactive) and 0.954 (inactive) and 0.851 (inactive)
same,fold change,[12]; [22],2.25 and 1.29 and 0.783
same,cell count,[12]; [23],11100 and 8530 and 11400
same,cell count,[12]; [24],11400 and 8940 and 13400
same,z-score,[13]; [25],0.171 (inactive)
same,z-score,[13]; [26],-0.0568
same,remaining NAD,[14],10 nM (inactive)
same,luciferase signal,[15],92 AU (inactive)
same,log fold change Tl+ flux,[16],0.0308 (inactive)
same,log fold change Tl+ flux,[17],0.0173 (inactive)
same,log fold change Tl+ flux,[18],-0.0418 (inactive)
CN[C@H]1CC[C@@H](c2ccc(Cl)c(Cl)c2)c2ccccc21,nuclear beta-catenin stimulation,[1]; at 10 µM,6.5% (inactive)
same,nuclear beta-catenin stimulation,"[1]; stimulation, at 2 µM",-1.4%
same,insulin secretion stimulation,[2],11.8% (inactive)
same,viability decrease,[3],98.7% (active)
same,tube area decrease,[4],67.1% (active)
same,GLP1 secretion stimulation,[5],7.5% (inactive)
same,inhibition of viability,[6],99.1% (active)
same,viability decrease (inhibition),[7],120% (active)
same,viability decrease (inhibition),[8],98% (active)
same,inhibition,[9],-2.43% (inactive)
same,mean signal,[10],250 (inactive)
same,red/green cell ratio (normalised),[11],1.12 (inactive)
same,normalised cell number,[11]; [19],0.93
same,normalised cell number,[11]; [20],1.05
same,z-score,[13]; [25],-0.257 (inactive)
same,z-score,[13]; [26],0.309
same,luciferase signal,[15],48 AU (inactive)
same,log fold change Tl+ flux,[16],0.286 (active) and 0.195 (active)
same,log fold change Tl+ flux,[17],0.844 (active) and 0.685 (active)
same,log fold change Tl+ flux,[18],0.62 (active) and 0.894 (active)
c1ccc2[nH]c(-c3cscn3)nc2c1,nuclear beta-catenin stimulation,[1]; at 10 µM,1.5% (inactive)
same,nuclear beta-catenin stimulation,"[1]; stimulation, at 2 µM",1.4%
same,insulin secretion stimulation,[2],-1.2% (inactive)
same,viability decrease,[3],-3.75% (inactive)
same,tube area decrease,[4],13.1% (inactive)
same,GLP1 secretion stimulation,[5],4.2% (inactive)
same,inhibition of viability,[6],5.1% (inactive)
same,viability decrease (inhibition),[7],-9.9% (inactive)
same,viability decrease (inhibition),[8],-17.1% (inactive)
same,inhibition,[9],2.18% (inactive)
same,mean signal,[10],278 (inactive)
same,red/green cell ratio (normalised),[11],1.18 (inactive)
same,normalised cell number,[11]; [19],0.98
same,normalised cell number,[11]; [20],1.16
same,z-score,[13]; [25],-0.164 (inactive) and 2.01 (active)
same,z-score,[13]; [26],0.655 and 0.153
same,remaining NAD,[14],10 nM (inactive)
same,luciferase signal,[15],12 AU (inactive)
same,log fold change Tl+ flux,[16],-0.0155 (inactive)
same,log fold change Tl+ flux,[17],-0.00469 (inactive)
same,log fold change Tl+ flux,[18],-0.00898 (inactive)
COc1ccccc1OCC(O)COC(N)=O (configuration not stated),nuclear beta-catenin stimulation,[1]; at 10 µM,-2.7% (inactive)
same,nuclear beta-catenin stimulation,"[1]; stimulation, at 2 µM",-1.9%
same,insulin secretion stimulation,[2],-1.2% (inactive)
same,viability decrease,[3],-1% (inactive)
same,tube area decrease,[4],8.8% (inactive)
same,GLP1 secretion stimulation,[5],-4% (inactive)
same,inhibition of viability,[6],-3.97% (inactive)
same,viability decrease (inhibition),[7],11.1% (inactive)
same,viability decrease (inhibition),[8],-10.7% (inactive)
same,inhibition,[9],-17.6% (inactive)
same,mean signal,[10],264 (inactive)
same,red/green cell ratio (normalised),[11],0.97 (inactive)
same,normalised cell number,[11]; [19],1.19
same,normalised cell number,[11]; [20],1.16
same,z-score,[13]; [25],-0.379 (inactive) and 0.493 (inactive)
same,z-score,[13]; [26],-0.0724 and 0.212
same,remaining NAD,[14],10 nM (inactive)
same,luciferase signal,[15],56 AU (inactive)
same,log fold change Tl+ flux,[16],0.00752 (inactive)
same,log fold change Tl+ flux,[17],0.0402 (inactive)
same,log fold change Tl+ flux,[18],-0.0478 (inactive)
C/C=C/C(=O)N(CC)c1ccccc1C,nuclear beta-catenin stimulation,[1]; at 10 µM,1.7% (inactive)
same,nuclear beta-catenin stimulation,"[1]; stimulation, at 2 µM",0.9%
same,insulin secretion stimulation,[2],-0.4% (inactive)
same,viability decrease,[3],-18.4% (inactive)
same,tube area decrease,[4],12.7% (inactive)
same,GLP1 secretion stimulation,[5],-3.7% (inactive)
same,inhibition of viability,[6],-11.3% (inactive)
same,viability decrease (inhibition),[7],19.5% (inactive)
same,viability decrease (inhibition),[8],-26.5% (inactive)
same,inhibition,[9],-11.5% (inactive)
same,mean signal,[10],254 (inactive)
same,red/green cell ratio (normalised),[11],1.1 (inactive)
same,normalised cell number,[11]; [19],0.88
same,normalised cell number,[11]; [20],0.97
same,fold change,[12]; [21],0.871 (inactive) and 0.856 (inactive) and 0.894 (inactive)
same,fold change,[12]; [22],1.68 and 2.74 and 1.41
same,cell count,[12]; [23],8830 and 11400 and 8670
same,cell count,[12]; [24],10100 and 13300 and 9700
same,z-score,[13]; [25],-0.397 (inactive) and -0.423 (inactive)
same,z-score,[13]; [26],-1.25 and -1.17
same,remaining NAD,[14],10 nM (inactive)
same,luciferase signal,[15],64 AU (inactive)
same,log fold change Tl+ flux,[16],0.0255 (inactive)
same,log fold change Tl+ flux,[17],-0.0381 (inactive)
same,log fold change Tl+ flux,[18],-0.0171 (inactive)
